Here are results for 43 compounds from PubChem BioAssay AID504408 (Broad Institute, 2011).

The campaign covered roughly 300,000 compounds. About 5,200 (1.7%) were called active. The sample holds actives, similar compounds and a random draw of the others, so the mix is not that of the screen.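 Rule for the calls: active = mean replicate activation of at least 50% with a set share of replicates each reaching 50%; inconclusive = only one of those two conditions met; inactive = mean below 50% and too few replicates reaching it.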

The nature of this test: HSF-1 activators, primary screen, NIH3T3-HGL cells, MG132 stress, luminescence, single point (AID 504408).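 Note: 0% = median of the neutral control wells and 100% = twice that signal.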 The conditions noted are these: NIH3T3-HGL HSF-1 luciferase reporter, MG132, 8 h; at 9 µM; active compounds read high; 100% = twice DMSO control signal. (In general: Reporter assays use an easily measured gene product as a stand-in for the process of interest.)
On to `CN(CC(=O)Nc1cccc(F)c1)C(=O)C1=COCCO1`, for which the activation is 3.81% (inactive).

For the compound `CCC(C)N(C(=O)Cn1nc(C)c([N+](=O)[O-])c1C)C1CCS(=O)(=O)C1` (stereo not drawn), the activation was -1.43% (inactive).

In the case of `Cc1ccc(C(=O)N/N=C/c2cccc3ccccc23)cn1`, the activation was 15.6% (inactive).

As to `Cc1ccc(S(=O)(=O)CCC(=O)Nc2nnc(CC(C)C)s2)cc1`, the activation was 16.5% (inactive).

Turning to `CCOC(=O)C1C(=O)C=C(c2ccc(OC)cc2)CC1c1ccco1` (stereo not drawn), the activation was 285% (active).

With `COc1ccc(S(=O)(=O)N2CCOCC2)cc1NC(=O)COc1ccccc1`, the activation was -3.48% (inactive).

Turning to `Cc1nn2cc(-c3ccc(Cl)cc3)cnc2c1Br`, the activation is 58.7% (active).

Take `CCN1C(=O)[C@@H]2[C@@H](c3ccc(-c4cccc(Cl)c4)cc3)N3CCC[C@@]3(C(=O)OC)[C@@H]2C1=O`: the activation was 15% (inactive).

As to `CSc1ccc(/C=N\NC(=O)COc2ccc(Cl)cc2Br)cc1`, the activation is 0.476% (inactive).

On to `O=S(=O)(Nc1ccc(O)c2ccccc12)c1ccc(OC(F)(F)F)cc1`, for which the activation was -68.7% (inactive).

On to `O=C(COc1ccccc1)Nc1ccc(F)cc1`, for which the activation was 1.97% (inactive).

As to `CC(C)COc1ccc(C(=O)OCC(=O)NCCC2=CCCCC2)cc1`, the activation is -2.4% (inactive).

Take `O=C(NCCN1CCCC(O)C1)c1cc(COc2c(F)cccc2F)on1` (stereo not drawn): the activation was -5.99% (inactive).

With `Cc1ccc(NC(=O)CSCC(=O)Nc2sccc2C#N)cc1`, the activation was -2.79% (inactive).

With `COC(=O)c1c(C)oc2ccc(N(C(=O)Oc3ccccc3)S(=O)(=O)c3ccccc3)cc12`, the activation is 74.4% (active).

For `O=C(Nc1ccc(Br)cn1)c1ccc([N+](=O)[O-])cc1Cl`, the activation was 69.9% (active).

As for `Brc1ccc2nc(N3CCCC3)sc2c1`, the activation is 68.3% (active).

Take `O=[N+]([O-])c1ccc(O)c(/C=N/Nc2ccccc2[N+](=O)[O-])c1`: the activation is -10.2% (inactive).

Take `CN(C)c1ccnc(Oc2ccc(F)cc2)c1C#N`: the activation is 3.38% (inactive).

As for `CCOC(=O)C1C(=O)NC(N2CCN(c3ccccc3)CC2)=NC1c1ccco1` (stereo not drawn), the activation is -4.78% (inactive).

For the compound `COCCCn1c(SCC(=O)Nc2oc(C)c3c(C)n[nH]c(=O)c23)nc2sc3c(c2c1=O)CCC3`, the activation was 0.458% (inactive).

Turning to `COc1ccc(NC(=O)CN(C)C(=O)Cc2coc3cc(C)c(C)cc23)cc1`, the activation is -0.425% (inactive).

On to `COc1cccc(NC(=O)CSc2nccn(-c3ccc4c(c3)OCCO4)c2=O)c1`, for which the activation was 8.35% (inactive).

Take `COc1ccc(NC(=O)CN(C)C(=O)c2ccc(NC3CC3)c([N+](=O)[O-])c2)cc1`: the activation was 5.08% (inactive).

`CCCCC(=O)N/N=C(\C)CC(=O)Nc1cc(Cl)ccc1OC`: the activation was 72.1% (active).

As to `CC(C)C(=O)OCC(=O)Nc1ccc2c(c1)CCC2`, the activation was 41.4% (inactive).

Turning to `O=S(=O)(c1ccccc1)N1CCC(c2ccccc2)CC1`, the activation was -26.8% (inactive).

In the case of `Cc1onc(-c2c(F)cccc2Cl)c1C(=O)N(C)CC(=O)Nc1cccc(F)c1`, the activation is -3.94% (inactive).

For the compound `Cc1ccccc1NC(=O)C1CCCN(C(=O)NCc2ccccc2)C1` (stereo not drawn), the activation is 66.9% (active).

Consider `COc1cc(C(=O)NCC(=O)NCCSc2ccc(Br)cc2)cc(OC)c1OC`, for which the activation was 7.39% (inactive).

Regarding `Cc1ccc(Cc2nc(-c3cccc(C)c3)no2)cc1`, the activation was 17.5% (inactive).

Turning to `O=C(Nc1ccccc1)OCc1cn(-c2ccc(Cl)cc2)nn1`, the activation was -2.71% (inactive).

As to `Cc1cccc(NC(=S)NC(=O)c2ccc(Br)o2)c1`, the activation is 78.6% (active).

`CN(Cc1ccccc1F)C(=O)C(Cc1ccccc1)NC(=O)c1ccccc1` (stereo not drawn): the activation was -0.838% (inactive).

For the compound `CCN(CC(=O)Nc1ccc(NC(C)=O)cc1)C(=O)C1CC(=O)N(Cc2ccc(C)cc2)C1` (stereo not drawn), the activation is 3.94% (inactive).

As for `COc1ccc(C(=NN)c2ccc(OC)cc2)cc1`, the activation is 29.3% (inactive).

On to `O=C(NCCC1CCCCN1S(=O)(=O)c1ccc(F)cc1)C(=O)NC1CC1` (stereo not drawn), for which the activation was 3.8% (inactive).

For the compound `COC(=O)c1c(NC(=O)CSc2nncs2)sc2c1CCCCC2`, the activation is 17.2% (inactive).

Consider `CC(=O)CC[C@@H](C)O[C@@H]1OC(C)[C@H](O)CC1O` (stereo partly drawn), for which the activation is -8.11% (inactive).

In the case of `CN(c1ccc(C(=O)N2CCc3ccccc3C2)cc1)S(C)(=O)=O`, the activation is 57.9% (active).

For `S=C(Nc1cccc(Cl)c1)Nc1ccc2cn[nH]c2c1`, the activation was 20.2% (inactive).

Take `CC1C(=O)N2CCCc3cc(S(=O)(=O)NCc4ccc(F)cc4)cc1c32` (stereo not drawn): the activation is 5.48% (inactive).

Regarding `Cc1ccc(N(CC(=O)Nc2cccc(N(C)S(C)(=O)=O)c2)S(C)(=O)=O)cc1`, the activation is 0.04% (inactive).
